Consider 60 compounds from PubChem BioAssay AID492953 (The Scripps Research Institute Molecular Screening Center, 2010).

In general, inhibition refers to the relative decrease from the control value, in per cent.

Each structure is given as a SMILES string. The whole screen tested about 340,000 compounds, of which about 4,200 (1.2%) were called active.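 How the source made its calls: active means inhibition above the mean of all tested compounds plus 3 SD (cut at about 24% in these data); inactive means the rest.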 Many of the other results were omitted from the sample, so actives are more common in it than they were.

The target in this assay is Platelet-activating factor acetylhydrolase IB subunit alpha2 (Homo sapiens) (UniProt P68402). The experiment in a line: inhibition of PAF acetylhydrolase 1b subunit 2 – biochemical, fluorescence polarization, human, primary screen (AID 492953).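 Further: 0% = enzyme with DMSO and 100% = wells lacking PAFAH1B2.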 The conditions noted are these: recombinant PAFAH1B2, FP-rhodamine activity probe, at 3.39 µM, hits give high values. (Polarisation of emitted light reports the rotation of a fluorescent probe.)
Platelet-activating factor acetylhydrolase IB subunit alpha2 (Homo sapiens), sequence (P68402 whole entry, looked up): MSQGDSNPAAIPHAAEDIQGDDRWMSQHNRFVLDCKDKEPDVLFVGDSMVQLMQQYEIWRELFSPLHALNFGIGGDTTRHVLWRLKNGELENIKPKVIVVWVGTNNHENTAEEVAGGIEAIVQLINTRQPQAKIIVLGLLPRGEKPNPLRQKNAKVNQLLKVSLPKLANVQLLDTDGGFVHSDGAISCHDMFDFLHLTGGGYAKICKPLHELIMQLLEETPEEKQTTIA
On to `O=C(N/N=C\c1cccnc1)c1cc(-c2ccccc2)nc2c(Cl)cccc12`, for which the inhibition was -6.71% (inactive).

As to `Cn1c(=O)oc2cc(S(=O)(=O)NCCC(=O)NCc3ccccc3Cl)ccc21`, the inhibition was -3.01% (inactive).

Regarding `CCc1cccc(CC)c1NC(=O)COc1ccccc1C(=O)c1cc(C#N)c(=O)n(C2CCCCC2)c1`, the inhibition was 2.15% (inactive).

Turning to `Cc1nn(-c2ncccn2)c2c1C(=O)CC(C)(C)C2Br` (stereo not given), the inhibition is 3.5% (inactive).

As for `COc1ccc(-c2csc3ncnc(N4CCN(S(=O)(=O)c5cccc(F)c5)CC4)c23)cc1`, the inhibition is 5.03% (inactive).

With `C=CCC[C@H](Cc1ccc(F)cc1)C(=O)OC[C@@H](NC(=O)[C@@H](CC=C)CC(=O)N[C@H](CO)Cc1ccccc1)C(C)(C)C`, the inhibition is 13.2% (inactive).

Take `Cc1ccc(C(=O)OCC(=O)NCc2ccc3c(c2)OCO3)s1`: the inhibition was -1.11% (inactive).

As for `CCCC(O)(c1ccccc1)C(c1ccccc1)c1ccccn1` (stereo not given), the inhibition is 0.64% (inactive).

As for `CN1CCN(C(=O)CCc2ncc(C(F)(F)F)cc2Cl)CC1`, the inhibition is -0.83% (inactive).

Consider `COc1ccc(C2c3c(C)nn(-c4ccccc4)c3NC(=O)N2c2ccccc2)cc1` (stereo not given), for which the inhibition is 0.39% (inactive).

As to `CCOC(=O)c1[nH]c(C)c(C(=O)OCC(=O)N2c3ccccc3CC2C)c1C` (stereo not given), the inhibition was 3.77% (inactive).

Regarding `C/C(=N\Nc1ccc(Cl)nn1)c1ccccc1O`, the inhibition is -0.23% (inactive).

Turning to `CCOC(=O)c1c(NC(=O)CSc2cn(CC)c3ccccc23)sc2c1CCC2`, the inhibition was -2.98% (inactive).

With `O=S1(=O)CCO[C@H]2Cc3ccccc3[C@H]2N1Cc1ccccc1`, the inhibition is 27.8% (active).

Turning to `CN(C)S(=O)(=O)c1cccc(C(=O)OCC(=O)N2CCCC2=O)c1`, the inhibition is 0.79% (inactive).

In the case of `COc1ccc(C(=O)Nc2cccc(/C=C(/CCC(=O)O)c3nc4ccccc4s3)c2)cc1`, the inhibition was -1.28% (inactive).

On to `O=C(CCS(=O)(=O)c1ccc(Br)cc1)NCCc1ccc(Cl)cc1`, for which the inhibition was 25.1% (active).

Turning to `COc1ccc(C(CNC(=O)c2cc(S(=O)(=O)Nc3cccc(C)c3)ccc2C)N2CCCC2)cc1` (stereo not given), the inhibition is 4.75% (inactive).

On to `C=CCO/N=C(\C)c1c(O)c(C)c(-c2ccccc2)n(-c2ccccc2)c1=O`, for which the inhibition is 31.5% (active).

For `CC1(C)Cc2ccccc2-c2[nH]c(=S)[nH]c(=O)c21`, the inhibition is 26.1% (active).

Consider `COc1cccc(/C=N/Nc2ccc(S(=O)(=O)Nc3ccccc3C(=O)O)cc2[N+](=O)[O-])c1O`, for which the inhibition was 32.2% (active).

Take `Cc1ccc(C(=O)O)cc1S(=O)(=O)NCC1CCCO1` (stereo not given): the inhibition is -0.69% (inactive).

With `CCN(CC(=O)Nc1c(F)cccc1F)C(=O)c1ccc(-c2ccccc2)cc1`, the inhibition was 3.05% (inactive).

Regarding `COc1ccc(CCNS(=O)(=O)c2cn(C)nc2C)cc1`, the inhibition was 2.66% (inactive).

`CC(C)CNC(=O)C1CCCN(S(=O)(=O)c2ccc(-n3cnnn3)cc2)C1` (stereo not given): the inhibition was 5.01% (inactive).

For the compound `Cc1cc2oc(=O)cc(CN(C)Cc3ccc(OC(F)F)cc3)c2cc1Cl`, the inhibition was -0.62% (inactive).

Turning to `CC1CN(C(=O)c2cc(COc3c(F)cccc3F)on2)CCN1C` (stereo not given), the inhibition is 0.48% (inactive).

For `COc1ccc(S(=O)(=O)N2CCOCC2)cc1C(=O)NC1CCCCC1`, the inhibition is 2.51% (inactive).

In the case of `Cc1cccc(OCCNC(=O)CSc2ccc(C(F)(F)F)cc2[N+](=O)[O-])c1`, the inhibition was 27.4% (active).

Turning to `COC(=O)c1cc(S(=O)(=O)N2CCC(C(N)=O)CC2)oc1C`, the inhibition is -0.09% (inactive).

In the case of `O=C(NCc1ccc2c(c1)OCO2)c1c(O)nc2sccn2c1=O`, the inhibition is 5.79% (inactive).

Regarding `CN(C)c1nc(N)nc(CSc2nnnn2-c2cccc3ccccc23)n1`, the inhibition was 1.2% (inactive).

`O=C(NCCc1ccc(Cl)cc1Cl)c1cc([N+](=O)[O-])c[nH]c1=O`: the inhibition is 57% (active).

Turning to `CC1CCC2CCCCC2N1C(=O)c1cc([N+](=O)[O-])cc([N+](=O)[O-])c1` (stereo not given), the inhibition is 24.7% (active).

Regarding `CCc1c(C)n([O-])c2c([n+]1=O)CCCCC2`, the inhibition is 7.72% (inactive).

For `CCCC1OC23CCCCC2C(C#N)(C#N)C1(C#N)C(=N)O3` (stereo not given), the inhibition was 29.1% (active).

Consider `Cc1ccc(S(=O)(=O)n2oc(=O)c(C3CCCCC3)c2N)cc1`, for which the inhibition was 30.4% (active).

On to `CCOC(=O)c1ccccc1OC(=O)Oc1ccccc1C(=O)OCC`, for which the inhibition was 4.58% (inactive).

Regarding `CCN(C(=O)COC(=O)c1cc(NS(=O)(=O)c2ccc(Cl)c([N+](=O)[O-])c2)ccc1O)C1CCCCC1`, the inhibition is 45.9% (active).

As to `O=C(CN1C(=O)NC(Cc2ccccc2)(Cc2ccccc2)C1=O)NCC1CCCCC1`, the inhibition is 24.3% (active).

For `CC(Oc1ccc(Cl)cc1)C(=O)Nc1ncccn1` (stereo not given), the inhibition is 5.55% (inactive).

Turning to `CCOC(=O)c1ccccc1N1C(=O)C2Sc3[nH]c(=O)sc3C(/C=C/c3ccccc3)C2C1=O` (stereo not given), the inhibition is 1.84% (inactive).

With `COc1ccc(Br)cc1/C=N/Nc1ccc(S(=O)(=O)Nc2ccccc2C(=O)O)cc1[N+](=O)[O-]`, the inhibition is 4.57% (inactive).

`CC(=O)OCC(=O)C1(O)CCC2C3CC(C)C4=CC(=O)CCC4(C)C3C(O)CC21C` (stereo not given): the inhibition was 1.34% (inactive).

`O=C(NC1CCN(S(=O)(=O)c2ccc(F)cc2)CC1)c1ccccc1`: the inhibition was 2.57% (inactive).

On to `Cc1cccc(NC(=S)NCCc2ccc(Cl)cc2)c1C`, for which the inhibition is 13.9% (inactive).

As for `CC1CC(=O)Nc2ccccc2N1C(=O)COc1ccc2cc(Br)ccc2c1` (stereo not given), the inhibition was 16.6% (inactive).

Regarding `COc1ccc(NS(=O)(=O)c2ccc(O)c(C(=O)OCC(=O)NC3CCCCC3)c2)cc1`, the inhibition is 19.8% (inactive).

Consider `CCCNC(=O)CN(Cc1ccccc1F)S(=O)(=O)c1ccc(C)cc1`, for which the inhibition was 4.33% (inactive).

For the compound `Cc1c(C)c2c(OCC(=O)NCCCO)cc3c(c2oc1=O)CCC(C)(C)O3`, the inhibition is 9.23% (inactive).

For `O=C(COc1cccc2c1CCNC2=O)NC1CCCCC1`, the inhibition is -3.94% (inactive).

Consider `CSc1ccc(S(=O)(=O)N2CCC(C(=O)NCCc3ccccc3)CC2)cc1`, for which the inhibition was 0.35% (inactive).

As to `O=C(NCc1cccc(Cl)c1)C1=CC=CN2CCS(=O)(=O)N=C12`, the inhibition was 6% (inactive).

As to `COc1ccccc1N1CCN(C(=O)c2ccc(Cl)c(S(=O)(=O)N3CCCC3)c2)CC1`, the inhibition is 2.58% (inactive).

With `Cc1ccccc1/C=C\c1nc(O)c([N+](=O)[O-])c(=O)[nH]1`, the inhibition was 9.97% (inactive).

In the case of `C=CC[C@@H](CC(=O)N[C@H](CO)Cc1ccccc1)C(=O)N[C@H](C)COC(=O)[C@@H](CC=C)Cc1ccc(F)cc1`, the inhibition is 26.8% (active).

As to `O=C(/C=C/c1ccc(Cl)cc1)N1CCN(c2ccccc2[N+](=O)[O-])CC1`, the inhibition was -2.36% (inactive).

For the compound `Cc1cc(=O)oc2c3c(cc(OCC(=O)NCCC(=O)N[C@@H](C)C(=O)O)c12)OC(C)(C)CC3`, the inhibition is 2.72% (inactive).

On to `Cc1ccc(S(=O)(=O)NC(=O)N2CCCN(Cc3ccc(F)cc3)CC2)cc1`, for which the inhibition was 9.06% (inactive).

Turning to `CCOc1ccc(/C(O)=C2/C(=O)C(=O)N(Cc3cccnc3)C2c2ccc(N(C)C)cc2)c(C)c1` (stereo not given), the inhibition is -1.88% (inactive).
